Results filed as inconclusive are left out. Calls of active or inactive are those of the source. The calls were made as follows: active = hit-call score of the fitted dose curve at least 0.9, where 1 is the maximum; inconclusive = response in the unintended direction; inactive = score below 0.9.

Assay [1] in a line: TOX21_p53_BLA_p2_viability: Viability Assessment in the Tox21 HCT-116 p53 Agonism Beta-lactamase Assay, Phase 2 (AID 2283591).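 Also: compound exposure lasted 16 h at 37 °C; actives lower the ATP signal meaning cytotoxicity.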 The method in brief:
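HCT116 p53-bla cells, 4000/well, dosed after 5 h plating (217-fold dilution of DMSO stocks) and incubated 16 h at 37C. Viability taken as cellular ATP by CellTiter-Glo luminescence after 30 min RT; signal loss marks cytotoxicity.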

In assay [2] the target is Cellular tumor antigen p53 (Homo sapiens) (UniProt P04637). In words: TOX21_p53_BLA_p2_ratio: Tox21 HCT-116 p53 Agonism Beta-lactamase Assay, Ratio, Phase 2 (AID 2283592). In a few lines:
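In this cell-based reporter format, HCT116 cells were dosed with chemicals delivered from DMSO by 217-fold dilution and incubated 16 h at 37C. Emission at 460 and 530 nm after 2 h CCF4-AM loading provided the ratio, fitted upward versus DMSO.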

A short description of assay [3]: TOX21_p53_BLA_p3_viability: Viability Assessment in the Tox21 HCT-116 p53 Agonism Beta-lactamase Assay, Phase 3 (AID 2283593).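 Also: cells exposed to compound for 16 h before reading.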 In a few lines:
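HCT116 cells, 4000/well, dosed 5 h after plating by pin transfer (217-fold dilution from DMSO stock) and incubated 16 h at 37C, 5% CO2. Viability read as ATP luminescence with CellTiter-Glo after 30 min at room temperature.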

For assay [4], the target named is Cellular tumor antigen p53 (Homo sapiens) (UniProt P04637). Nature of the assay: TOX21_p53_BLA_p3_ratio: Tox21 HCT-116 p53 Agonism Beta-lactamase Assay, Ratio, Phase 3 (AID 2283596). In a few lines:
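HCT116 p53-bla cells (4000/well) given compound in DMSO (217-fold dilution) after 5 h, incubated 16 h at 37C. CCF4-AM substrate 2 h at room temperature; 460/530 nm emission ratio, gain fitted against DMSO.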

Assay [5] can be described thus: TOX21_p53_BLA_p4_viability: Viability Assessment in the Tox21 HCT-116 p53 Agonism Beta-lactamase Assay, Phase 4 (AID 2283597).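 Also: hits lower the luminescence signal meaning cytotoxicity.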 The method in brief:
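We seeded HCT116 p53 reporter cells at 4000/well and waited 5 h. We then added compounds in DMSO at a 217-fold dilution and incubated for 16 h. Viability was read as CellTiter-Glo luminescence after 30 min at RT.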

A short description of assay [6]: TOX21_p53_BLA_p5_viability: Viability Assessment in the Tox21 HCT-116 p53 Agonism Beta-lactamase Assay, Phase 5 (AID 2283600). In a few lines: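 Compounds, pinned from DMSO at 217-fold dilution, were left on the cells for 16 h. The viability endpoint was ATP content measured by CellTiter-Glo luminescence, where falling signal reflects cytotoxicity.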
For assay [7], the target named is Cellular tumor antigen p53 (Homo sapiens) (UniProt P04637). Nature of the assay: TOX21_p53_BLA_p5_ratio: Tox21 HCT-116 p53 Agonism Beta-lactamase Assay, Ratio, Phase 5 (AID 2283599). The method in brief: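 HCT-116 p53-bla cells (4000/well) plated 5 h, dosed with compound (217-fold DMSO dilution) for 16 h at 37 C; CCF4-AM substrate 2 h at room temperature. Activity is the 460/530 nm emission ratio (405 nm excitation), fitted in gain-of-signal direction versus DMSO.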
Sequence of Cellular tumor antigen p53 (Homo sapiens) (P04637 whole entry, looked up): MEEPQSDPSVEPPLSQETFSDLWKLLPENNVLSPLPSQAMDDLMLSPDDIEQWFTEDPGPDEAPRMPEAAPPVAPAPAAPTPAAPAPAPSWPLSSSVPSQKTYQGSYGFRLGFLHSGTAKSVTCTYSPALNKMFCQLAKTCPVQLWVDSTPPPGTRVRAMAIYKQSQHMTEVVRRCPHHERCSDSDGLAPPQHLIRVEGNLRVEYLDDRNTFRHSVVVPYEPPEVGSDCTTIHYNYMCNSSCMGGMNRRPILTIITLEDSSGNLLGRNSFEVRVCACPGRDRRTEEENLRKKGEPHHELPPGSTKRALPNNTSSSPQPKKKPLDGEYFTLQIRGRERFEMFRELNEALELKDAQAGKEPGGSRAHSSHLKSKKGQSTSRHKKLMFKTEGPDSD

Assay [8] has the same target. In words: TOX21_p53_BLA_p4_ratio: Tox21 HCT-116 p53 Agonism Beta-lactamase Assay, Ratio, Phase 4 (AID 2283601). The method in brief: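 HCT-116 p53 beta-lactamase reporter cells (4000/well) preincubated 5 h, then compound (217-fold dilution of DMSO stock) for 16 h at 37C. CCF4-AM substrate added 2 h at room temperature; 460/530 nm emission ratio fitted upward versus DMSO.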

Assay [9] deals with PGR (gene 5241) (UniProt P06401). In words: TOX21_PR_BLA_Followup_Antagonist_ratio: Tox21 HEK293 Progesterone Receptor (PR) Antagonism Beta-lactamase Follow-Up Assay, Ratio (AID 2283934). In a few lines:
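PR-UAS-bla HEK293T cells in medium with 2% charcoal-stripped FBS were treated with compounds plus 1 nM (final) promegestone (R5020) for 16 hr at 37C. LiveBLAzer B/G FRET substrate was then added for 2 h at room temperature; signal is cleaved/uncleaved substrate ratio versus DMSO.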

The nature of assay [10]: TOX21_PR_BLA_Followup_Agonist_viability: Viability Assessment in the Tox21 HEK293 Progesterone Receptor (PR) Agonism Beta-lactamase Follow-Up Assay (AID 2283935).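 Also: signal loss means lower viability so actives are cytotoxic.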 The method in brief: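 PR-UAS-bla HEK293T cells in 2% charcoal-stripped FBS medium, compound added after 6 hr plating, 16 hr at 37C/5% CO2. After bla FRET read, CellTiter-Glo added; luminescence read after 30 min at room temperature; signal loss marks cytotoxicity.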

Assay [11] is described as follows: TOX21_PR_BLA_Followup_Antagonist_viability: Viability Assessment in the Tox21 HEK293 Progesterone Receptor (PR) Antagonism Beta-lactamase Follow-Up Assay (AID 2283936).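 Also: hits lower the luminescence signal meaning cytotoxicity.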 In a few lines:
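PR-UAS-bla HEK293T cells (3,000/well, 2% charcoal-stripped FBS) given compound plus R5020 agonist, 16 h at 37C. CellTiter-Glo added after bla read, 30 min at room temperature; luminescence loss indicates cytotoxicity.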

For assay [12], the target named is PGR (gene 5241) (UniProt P06401). In words: TOX21_PR_LUC_Followup_Antagonist: Tox21 HEK293 Progesterone Receptor (PR) Antagonism Luciferase Follow-Up Assay (AID 2283938).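 Also: curve fitted upward as signal gain over DMSO baseline despite antagonist label.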 In a few lines: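 Luminescence from ONE-Glo reagent, measured after 30 min at room temperature, served as readout. Cells (HEK293 carrying PR-A-luc) had been treated 16 h at 37C with DMSO-dissolved compounds. Activity was fitted against DMSO controls.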
Sequence of PGR (gene 5241) (P06401 whole entry, looked up): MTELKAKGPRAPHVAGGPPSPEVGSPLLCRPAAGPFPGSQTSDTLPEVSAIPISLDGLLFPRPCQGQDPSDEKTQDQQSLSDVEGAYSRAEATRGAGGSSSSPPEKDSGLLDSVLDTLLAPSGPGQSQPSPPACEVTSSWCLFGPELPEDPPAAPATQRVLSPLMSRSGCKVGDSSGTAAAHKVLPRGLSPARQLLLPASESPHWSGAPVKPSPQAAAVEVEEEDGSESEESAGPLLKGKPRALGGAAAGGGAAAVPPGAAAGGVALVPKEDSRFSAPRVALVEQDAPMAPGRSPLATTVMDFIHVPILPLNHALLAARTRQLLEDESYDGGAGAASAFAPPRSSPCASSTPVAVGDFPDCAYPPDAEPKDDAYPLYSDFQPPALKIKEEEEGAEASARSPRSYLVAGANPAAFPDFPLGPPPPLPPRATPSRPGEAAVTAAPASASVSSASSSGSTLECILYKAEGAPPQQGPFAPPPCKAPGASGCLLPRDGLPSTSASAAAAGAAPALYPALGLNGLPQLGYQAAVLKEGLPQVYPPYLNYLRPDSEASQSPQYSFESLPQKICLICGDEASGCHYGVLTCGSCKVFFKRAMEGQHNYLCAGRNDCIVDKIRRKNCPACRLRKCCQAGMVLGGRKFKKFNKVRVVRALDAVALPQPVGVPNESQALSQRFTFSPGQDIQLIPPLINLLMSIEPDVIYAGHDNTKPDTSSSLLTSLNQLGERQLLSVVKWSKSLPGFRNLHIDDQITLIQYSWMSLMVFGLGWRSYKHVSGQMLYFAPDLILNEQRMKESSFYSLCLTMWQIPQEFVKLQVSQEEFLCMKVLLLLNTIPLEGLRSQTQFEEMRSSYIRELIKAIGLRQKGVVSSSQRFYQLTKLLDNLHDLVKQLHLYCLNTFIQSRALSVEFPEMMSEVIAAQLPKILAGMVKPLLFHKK

Assay [13] in a line: TOX21_PR_LUC_Followup_Antagonist_viability: Viability Assessment in the Tox21 HEK293 Progesterone Receptor (PR) Antagonism Luciferase Follow-Up Assay (AID 2283940). The method in brief: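 HEK293-PR-A-luc cells, precultured 5 days in assay medium with 10% charcoal-stripped FBS, were seeded at 3,000 cells/well, treated with compounds in DMSO for 16 h at 37C, and viability was read as cellular ATP by CellTiter-Glo luminescence.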

The nature of assay [14]: TOX21_PR_LUC_Followup_Agonist_viability: Viability Assessment in the Tox21 HEK293 Progesterone Receptor (PR) Agonism Luciferase Follow-Up Assay (AID 2283941).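 Also: loss of signal means cytotoxicity so actives lower viability.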 The method in brief:
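HEK293-PR-A-luc cells, pre-cultured 5 days in 10% charcoal-stripped FBS, were seeded at 3,000 cells/well, rested 5 h at 37C, then given compound in DMSO for 16 h at 37C. Cellular ATP was read by CellTiter-Glo luminescence; signal loss indicates cytotoxicity.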

The target in assay [15] is Thyroid hormone receptor alpha (Rattus norvegicus) + Thyroid hormone receptor beta (Rattus norvegicus) (UniProt P18113+P63059). In words: TOX21_TR_LUC_GH3_Antagonist_Followup: Tox21 GH3 Thyroid Hormone Receptor Antagonism Luciferase Follow-Up Assay (AID 2283942). In a few lines:
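Antagonist mode: GH3 cells seeded 1,500/well, compounds at 15 concentrations (92 uM to 5nM final) plus T3 at 1.0 nM final, 24 h at 37C. Luciferase read with ONE-Glo after 30 min at room temperature.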

The target in another assay is THRA (gene 7067) (UniProt P10827). Nature of the assay: TOX21_TRA_COA_Antagonist_Followup_ratio: Tox21 Thyroid Hormone Receptor alpha Antagonism through Coactivator Recruitment Follow-Up Assay, Ratio (AID 2283953). In a few lines: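 This follow-up to the GH3 luciferase screen checks specificity in a cell-free format. It measures SRC-2 coactivator peptide binding to TRα LBD by TR-FRET and scores loss of ratio signal relative to DMSO.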
Sequence of THRA (gene 7067) (P10827 whole entry, looked up, the tested form may be a part): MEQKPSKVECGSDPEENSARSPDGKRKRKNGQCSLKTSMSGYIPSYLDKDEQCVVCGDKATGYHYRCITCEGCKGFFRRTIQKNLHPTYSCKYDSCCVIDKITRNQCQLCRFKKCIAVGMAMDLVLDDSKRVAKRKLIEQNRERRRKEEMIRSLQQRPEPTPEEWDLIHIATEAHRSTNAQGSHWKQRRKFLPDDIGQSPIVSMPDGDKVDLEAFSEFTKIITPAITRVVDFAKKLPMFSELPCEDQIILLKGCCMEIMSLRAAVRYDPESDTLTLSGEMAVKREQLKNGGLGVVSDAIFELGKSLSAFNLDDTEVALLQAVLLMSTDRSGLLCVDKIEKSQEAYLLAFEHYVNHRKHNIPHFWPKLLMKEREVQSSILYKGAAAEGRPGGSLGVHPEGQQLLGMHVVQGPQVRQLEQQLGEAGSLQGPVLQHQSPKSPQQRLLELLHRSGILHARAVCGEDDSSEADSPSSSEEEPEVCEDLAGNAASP

Assay [16] has as its target THRB (gene 7068) (UniProt P10828). Nature of the assay: TOX21_TRB_BLA_Antagonist_Followup_ratio: Tox21 Thyroid Hormone Receptor beta Antagonism Beta-lactamase (BLA) Follow-Up Assay, Ratio (AID 2283958). The method in brief:
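GAL4-DBD/human TRβ-LBD fusion in GeneBLAzer UAS-bla HEK293T cells, 3,000 cells/well in phenol red-free DMEM with 2% charcoal-stripped FBS; compounds at 11 concentrations in triplicate, 18 h at 37C. CCF4-AM substrate 2 h, 460:530 nm ratio relative to DMSO.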

Assay [17] in a line: TOX21_TRB_BLA_Antagonist_Followup_viability: Viability Assessment in the Tox21 Thyroid Hormone Receptor beta Antagonism Beta-lactamase (BLA) Follow-Up Assay (AID 2283961). In a few lines: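 Viability read as CellTiter-Glo ATP luminescence (loss of signal = cytotoxicity) in the same plates as the TRβ-bla readout. TRβ-LBD/GAL4 UAS-bla HEK293T cells were exposed to compounds, 11 concentrations in triplicate, for 18 h at 37C/5% CO2.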

In assay [18] the target is THRB (gene 7068) (UniProt P10828). Nature of the assay: TOX21_TRB_COA_Antagonist_Followup_ratio: Tox21 Thyroid Hormone Receptor beta Antagonism through Coactivator Recruitment Follow-Up Assay, Ratio (AID 2283967). The method in brief:
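Cell-free TR-FRET: GST-TRb LBD (5.0 nM) with fluorescein-SRC-2 peptide (200 nM) and Tb anti-GST antibody (2 nM), 0.10% BSA. 520:495 nm emission ratio normalized to DMSO (0%) and T3 (100%).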

Assay [19] in a line: TOX21_TR_RXR_BLA_Antagonist_Followup_viability: Viability Assessment in the Tox21 Thyroid Hormone Receptor beta Retinoid X Receptor alpha (RXRa) Antagonism Beta-lactamase (BLA) Follow-Up Assay (AID 2283979). The method in brief: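 RXRa-bla HEK293T cells (2,500/well, phenol red-free DMEM, 2% charcoal-stripped FBS) were attached 5 h, then exposed to compounds at 11 concentrations in triplicate for 16 h at 37C. Viability measured by CellTiter-Glo ATP luminescence, bidirectional fitting versus DMSO.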

Sequence of THRB (gene 7068) (P10828 whole entry, looked up, the tested form may be a part): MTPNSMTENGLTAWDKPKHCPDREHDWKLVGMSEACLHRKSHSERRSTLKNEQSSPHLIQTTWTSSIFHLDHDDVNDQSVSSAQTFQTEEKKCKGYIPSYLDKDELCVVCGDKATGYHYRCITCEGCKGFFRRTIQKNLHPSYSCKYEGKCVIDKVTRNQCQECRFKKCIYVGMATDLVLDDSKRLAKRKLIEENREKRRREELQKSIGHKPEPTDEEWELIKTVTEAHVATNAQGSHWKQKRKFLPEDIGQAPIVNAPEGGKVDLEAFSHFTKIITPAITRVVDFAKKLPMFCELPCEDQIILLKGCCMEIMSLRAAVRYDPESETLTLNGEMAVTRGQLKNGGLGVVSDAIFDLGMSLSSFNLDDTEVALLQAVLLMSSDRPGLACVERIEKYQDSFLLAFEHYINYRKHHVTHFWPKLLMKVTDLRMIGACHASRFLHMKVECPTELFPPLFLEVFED

`C[CH2][Ge]([Cl])([CH2]C)[CH2]C`: the compound was called inactive in assay [1], in assay [2], in assay [3], in assay [4], in assay [5] and in assay [6].

As to `O=C(O)C(=O)Nc1cccc(-c2nn[nH]n2)c1`, the outcome in assay [1], in [2], in assay [3], in [4], in assay [5] and in [7] was inactive. Moreover, the outcome in assay [8] was inactive.

Turning to `Cc1ccsc1/C=C/C1=NCCCN1C`, the result in assay [1], in assay [2], in assay [3], in [4], in assay [5] and in [7] was inactive. For the same compound, the outcome in assay [8] was inactive.

On to `COc1cc2[nH]c(C)c(CCN3CCN(c4ccccc4)CC3)c2cc1OC`, for which the call in [1], in [2], in assay [3], in [4], in assay [5] and in assay [6] was inactive.

Take `Cc1nc2ccccn2c(=O)c1CCN1CCC(C(=O)c2ccc(F)cc2)CC1`: the outcome in assay [1], in assay [2], in assay [3], in [4], in assay [5] and in assay [6] was inactive. For the same compound, the result in assay [8] was inactive.

`Cc1cc(/C=C/c2ccc3cc(N(C)C)ccc3[n+]2C)c(C)n1-c1ccccc1`: the AC50 is 16.7 µM (active) in assay [1]; 13.4 µM (active) in assay [2]; 16.1 µM (active) in [4]; 16.6 µM (active) in assay [5]; 20.1 µM (active) in assay [8]. Besides, the result in assay [3] and in [6] was inactive.

For the compound `CCOC(=O)C1=C(C)NC(C)=C(C(=O)OC)C1c1cccc([N+](=O)[O-])c1` (stereo not drawn), the call in assay [1], in assay [2], in assay [3], in assay [4], in assay [5] and in [7] was inactive. In addition, the outcome in [8], in assay [10], in assay [11], in assay [13] and in [14] was inactive. Also, the AC50 is 14.9 µM (active) in the assay with PGR (gene 5241) [9] and 11.2 µM (active) with PGR (gene 5241) [12].

On to `CC(C)(C(=O)O)c1ccc(C(O)CCCN2CCC(C(O)(c3ccccc3)c3ccccc3)CC2)cc1` (stereo not drawn), for which the compound was called inactive in [1], in assay [2], in assay [3], in assay [4], in [5] and in assay [6]. The outcome in assay [8] was inactive.

For the compound `c1ccc2c(CC3=NCCN3)cccc2c1`, the result in assay [1], in assay [2], in [3], in assay [4], in assay [5] and in assay [6] was inactive. Also, the result in assay [8] was inactive.

`CC(C)N=C(N)/N=C(\N)Nc1ccc(Cl)cc1`: the result in assay [1], in [2], in assay [3], in assay [4], in [5] and in assay [7] was inactive. Besides, the result (in [8]; in [15]; with THRA (gene 7067); with THRB (gene 7068) [16]; in assay [17]; with THRB (gene 7068) [18]) was inactive. In addition, in assay [19], the call was inactive.

With `COc1ccc2nc(NC(=O)Nc3ccccc3)sc2c1`, the compound was classed as inactive in assay [1], in [2], in assay [3], in assay [4], in assay [5] and in assay [7]. Moreover, the result (in assay [8]; in assay [15]; with THRA (gene 7067); in the assay with THRB (gene 7068) [16]; in assay [17]; with THRB (gene 7068) [18]) was inactive. Further, the compound was classed as inactive in assay [19].

Broadly, the AC50 is the concentration at which the activity in the assay is half-maximal.

These data come from PubChem BioAssay (EPA / NIEHS).
